# Most compounds without a hit are left out; they make up all but 2.2% or so of the library.
# aSyn yeast inh – rescues yeast growth from alpha-synuclein toxicity; Yeast expressing alpha-synuclein, growth rescue, BacTiter-Glo, 24 h; Potency, µM (titrated, usually from 46.1 µM), inactives show at the highest dose growth rescue (activation), most hits filed as activators; hit rate 0.14% among 370,000; AID 652106; further: % of control where 0% means no effect; nearly all actives have a fitted effect of over 65% in size
#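 Readout is rescue of growth in alpha-synuclein-expressing yeast, so inhibitors of toxicity appear as activators. Growth after 24 hr at 30 deg C in galactose medium is quantified by luminescence.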
# FUS yeast rescue – FUS proteinopathy suppression in yeast; S. cerevisiae FUS-expressing, growth rescue, OD600, 24 h; Potency, µM (top dose mostly 76.6 µM), hits mostly activators; hit rate 0.24% among 390,000; AID 1347120;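 further: plate controls were DMSO vehicle for no effect and reference control for full effect; nearly all actives have a fitted effect of over 55% in size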
#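 Restored growth of FUS-toxic S. cerevisiae, read as 600 nm absorbance after 24 h at 30C in galactose medium (starting OD 0.005). Controls CP55940 and DMSO.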
# TDP43 rescue – TDP-43 toxicity inhibition in yeast; AID 652104; hit rate 1.8% among 410,000; Potency, µM (doses to about 46.1 µM), without a hit: at the highest dose growth rescue (activation), actives largely listed as activators; TDP-43 expressing yeast growth rescue, BacTiter-Glo, 24 h; further: % of control where 0% means no effect; nearly all actives have a fitted effect of over 50% in size
#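 Yeast cells expressing TDP-43 under galactose induction are exposed to compounds for 24 hr at 30 deg C. BacTiter-Glo luminescence measures growth, so protective compounds score as activators.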
# Mito fusion yeast – inhibitors of mitochondrial division or activators of mitochondrial fusion; S. cerevisiae fusion-defective mutant growth rescue, CellTiterGlo 48 h; hit rate 0.23% among 320,000; Potency, µM (doses to about 46.1 µM), for inactives: at the top dose growth rescue (activation), usual class: activators; further: % of control where 0% means no effect; nearly all actives have a fitted effect of over 45% in size
#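 S. cerevisiae fusion-defective temperature-sensitive mutants (e.g. fzo1-1, mgm1-5) grown 48 h at 37C in YPEG (ethanol/glycerol non-fermentable) medium with 23 nl compound per well; growth rescue read as CellTiterGlo luminescence.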
# Abeta rescue – A-beta toxicity reversal in yeast; yeast expressing A-beta42, growth rescue, OD600, 48 h; response scale: 0% DMSO, 100% iron-clioquinol control; Potency, µM (top dose mostly 46.1 µM), most hits filed as activators; hit rate 0.063% among 410,000; AID 1347071; further: nearly all actives have a fitted effect of over 55% in size
#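 Growth rescue measured by 600 nm absorbance after 48 h yeast culture at 30 C with compound. Values normalized between DMSO and an equimolar ferric chloride plus clioquinol control.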
# ERG Ets-DNA blk – ERG Ets/DNA interaction inhibition. hit rate 0.028% among 370,000. AID 624246. fluorescence polarization, His-ERG Ets domain / labelled DNA. Potency, µM (doses to about 76.9 µM), inactives show at the highest dose FP activity, negative = inhibition, usual class: inhibitors; active means well fitted inhibition curve with a large enough effect in the polarisation, with a control signal flat; inconclusive means small, poorly fitted or top-dose-only effect, or effect the other way, or a change in a side signal; inactive means no such curve, though single readings can be large or run the other way; the % refers to the polarisation;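 further: polarization taken with two DNA probes labelled with fluorescein and Texas red; % of control where 0% means no effect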
# Target sequence (P11308 whole entry, looked up, the tested form may be a part): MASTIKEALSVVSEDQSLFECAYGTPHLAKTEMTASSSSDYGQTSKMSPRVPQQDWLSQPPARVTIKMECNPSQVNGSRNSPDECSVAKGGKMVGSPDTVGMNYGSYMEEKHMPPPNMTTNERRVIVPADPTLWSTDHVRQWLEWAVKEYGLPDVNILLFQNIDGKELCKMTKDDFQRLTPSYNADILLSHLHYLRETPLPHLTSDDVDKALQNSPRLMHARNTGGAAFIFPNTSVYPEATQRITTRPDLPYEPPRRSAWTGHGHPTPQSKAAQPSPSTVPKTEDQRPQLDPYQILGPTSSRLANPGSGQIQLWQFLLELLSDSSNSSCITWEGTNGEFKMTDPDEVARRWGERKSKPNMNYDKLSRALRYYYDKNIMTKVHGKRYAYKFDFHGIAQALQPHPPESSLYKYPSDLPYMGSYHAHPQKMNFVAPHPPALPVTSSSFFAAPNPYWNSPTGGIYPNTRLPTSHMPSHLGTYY
#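 His-tagged ERG Ets domain (1 uM in the protein solution; 300mM KCl, 50mM Tris-HCl, 1mM EDTA, 1mM DTT, pH 7.5) received compound, then a probe mix of 5 nM fluorescein-DNA and 100nM Texas-615-DNA. Fluorescence polarization was read for both dyes.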
# Starred values were filed as active, the others as inactive; i = inactive; ? = inconclusive; . = no result given; [ ] = dose if it differs, or a comment. Unless noted, the call rests on the fitted dose curve; in most records, active means well fitted curve in the direction sought with a large enough effect; inconclusive means small, poorly fitted or top-dose-only effect, or another doubt; inactive means no such curve, though single readings can be large; an effect the other way counts as inactive or inconclusive. Potency means the concentration at half of the fitted maximal effect.
SMILES,aSyn yeast inh,FUS yeast rescue,TDP43 rescue,Mito fusion yeast,Abeta rescue,ERG Ets-DNA blk
CCN(CC)CCCC(C)n1c(C)cc(C(=O)NS(=O)(=O)c2ccc(C)cc2)c1C (centres undefined),0.0%,i,7.3%,.,i,.
Cc1ccc(C)c(OC(=O)CSc2nnc(-c3ccc4c(c3)OCO4)o2)c1,.,i,13.3%,.,i,-1.9%
CC(C)C(Cl)=NOC(=O)Nc1ccc(F)cc1,-9.0%,.,12.6µM*,.,i,10.4%
CCN1C[C@@H]2[C@@H]3C(=O)N(C)C(=O)[C@@H]3[C@](Cc3ccccc3)(C1=O)N2C(=O)c1ccc(F)cc1,2.2%,i,0.0%,.,i,-7.3%
O=C1c2ccccc2-c2onc3ccc(N4CCCC4)c1c23,-17.8%,?,-17.2%,-2.9%,i,17.8µM*
CCCCCCN1C[C@H](n2cc(COC(=O)c3ccccc3)nn2)[C@@H](O)C[C@@H]1c1ccccc1,11.1%,i,29.5%,.,i,.
CCCCNC(=O)c1ccc2c(c1)ncn2-c1cc(OC)ccc1OC,.,i,11.3%,.,i,7.3%
C=CCn1c(COc2ccccc2)nnc1SCC(=O)Nc1ccc(S(=O)(=O)Nc2cc(C)nc(C)n2)cc1,.,i,.,.,.,.
CCOc1cc2c(cc1O)CCC1C2CCC2(C)C(O)CCC12 (centres undefined),0.7%,.,15.8µM*,.,i,.
CC(=NCc1cccc(Cl)c1)c1nc(-c2ccco2)oc1O,-1.6%,i,11.2µM*,.,i,-1.0%
COC(=O)NNC(=O)c1ccc(Cl)cc1Cl,-0.9%,i,?,-11.6%,i,-6.8%
O=C(COc1ccccc1Cl)Nc1nc2c(s1)CCCC2,.,i,11.2µM*,.,i,-0.4%
Cc1ccc(Cl)cc1N1CCN(C(=O)C2(S(=O)(=O)c3ccc(Cl)cc3)CC2)CC1,8.3%,i,25.3%,17.6%,i,0.8%
Cc1cc(N)n2ncc(-c3ccc(F)cc3)c2n1,2.8%,i,18.9%,9.4%,i,-0.9%
Cc1ccc(S(=O)(=O)N2CCCC(C(=O)Nc3c(C)n(C)n(-c4ccccc4)c3=O)C2)cc1C (centres undefined),.,i,.,.,.,.
COc1ccccc1OCCCn1cc(C#N)c2ccccc21,0.5%,i,35.5µM*,20.5%,i,11.0%
O=C(O)C1C2C=CC(CC2)C1C(=O)O (centres undefined),9.1%,?,20µM*,-1.4%,?,6.7%
O=C(CSc1nnc(CNc2ccc(Cl)cc2)o1)Nc1nc2c(s1)CCCC2,-4.7%,35.5µM*,18.9%,-0.3%,i,-1.0%
Cc1cccc(C)c1NC(=O)c1ccc(-c2cc(F)ccc2F)o1,-1.2%,i,11.2µM*,.,i,.
Cc1ccc(-c2nnc(SCC(=O)Nc3ccc4c(c3)OCCO4)n2-c2ccc(C)cc2)cc1,.,i,.,.,.,.
Cc1cc(OCc2cc(C(=O)N(C)C(C)c3ccccn3)no2)cc(C)c1Cl (centres undefined),2.1%,?,22.4µM*,9.8%,?,-2.4%
CC1(c2nc3ccccc3[nH]2)c2ccccc2C(=O)N1Cc1ccccc1 (centres undefined),1.2%,i,-14.5%,.,i,.
Cc1cccc(N2CCN(C(=O)c3ccccn3)CC2C)c1 (centres undefined),15.0%,i,.,-5.2%,i,-12.5%
COc1cc(NC(=O)c2ccnc(N)c2)cc(C(=O)Nc2cccc(C(F)(F)F)c2)c1,-1.2%,i,6.5%,24.7%,i,5.0%
CCOC(=O)N/C(N)=N/c1nc2ccccc2s1,.,i,11.2µM*,1.2%,i,3.8%
SMILES,aSyn yeast inh,FUS yeast rescue,TDP43 rescue,Mito fusion yeast,Abeta rescue,ERG Ets-DNA blk
O=C(Nc1cccc(-c2csc(Nc3ccc(Cl)cc3)n2)c1)c1cccc(C(F)(F)F)c1,-21.7%,i,25.1µM*,-126.8%,i,-7.1%
CC(O)(c1ccccc1)c1nc(-c2ccccc2)cs1 (centres undefined),3.5%,i,14.1µM*,.,?,.
Clc1ccc(SCc2cc(N3CCOCC3)nc(-c3ccccn3)n2)cc1,0.4%,i,-10.2%,6.8%,12.6µM*,11.2%
CC(C)OC1=CC(=O)OC(c2cccc(Cl)c2)C1 (centres undefined),11.9%,i,22.4µM*,.,i,.
Cc1c(Cl)cccc1NC(=S)N=Nc1c(O)n(CN2CCOCC2)c2ccccc12,1.4%,i,15.1%,?,22.4µM*,-4.8%
CCN(CC)C1=N/C(=C\c2ccc(OC)cc2)C(=O)N1c1ccccc1,8.8%,i,22.4µM*,28.3%,i,5.0%
O=C(COc1cccc2cccnc12)N/N=C/c1ccccc1O,4.2%,i,1.3%,-0.7%,i,9.1%
Cc1ccc(S(=O)(=O)N2CCN(c3nc(-c4cccs4)nc4ncccc34)CC2)cc1,-1.9%,.,.,.,.,.
CCC(C)NC(=O)c1ccc2nc(-c3ccco3)c(-c3ccco3)nc2c1 (centres undefined),2.5%,.,.,.,.,.
CCc1nn2c(=O)cc(COC(=O)COc3ccc(OC)cc3)nc2s1,.,i,1.4%,.,i,-0.3%
Cc1ccc2nc(-c3cccc(Br)c3)cc(C(=O)NC3=NCCS3)c2c1,-25.6%,i,20µM*,23.5%,i,-3.2%
Cc1cccc(C)c1NC(=O)C(C1CC1)n1c(=O)c(-c2ccccc2)nc2ccccc21 (centres undefined),?,i,12.6µM*,.,i,.
COc1ccccc1N1CCN(C(=O)COc2cc(C)cc3oc(=O)cc(C)c23)CC1,-5.2%,i,17.6%,-0.5%,i,-0.9%
CC(C)(C)C(=O)Nc1ccccc1C(=O)Nc1cc(Cl)ccc1Cl,-1.4%,i,22.4µM*,6.7%,i,-1.1%
CC(C)(C)C(=O)Nc1ccc(C(=O)N/N=C/c2ccccc2OC(=O)c2ccc(Cl)cc2)cc1,2.4%,22.4µM*,-17.1%,10.8%,i,4.0%
CC(C)c1ccc(S(=O)(=O)c2nnn3c2nc(NCc2cccs2)c2sccc23)cc1,.,i,24.9%,.,i,0.4%
COC(=O)[C@]12C[C@H](CC(=O)NCc3ccc(OC)c(OC)c3)C(=O)N(CCc3ccc(OC)c(OC)c3)C1=C[C@H](C(C)C)O[C@@H]2C1CC1,.,i,.,.,.,.
C=CCn1c(O)c(N=NC(=S)Nc2ccccc2F)c2ccccc21,-4.7%,i,-0.4%,0.0%,?,-11.8%
COc1cc(F)ccc1-c1csc(C(O)c2ccccc2)n1 (centres undefined),20.7%,?,35.5µM*,.,i,.
CCc1cccc(NC(=O)C2CCC(CNS(=O)(=O)c3ccc4c(c3)CCCC(=O)N4)CC2)c1 (centres undefined),.,i,16.6%,.,i,4.7%
Cc1cc(Nc2cccc(C(F)(F)F)c2)nc2ccc(NC(=O)c3cncc(Br)c3)cc12,.,?,14.0%,.,i,6.7%
Cc1ccc(/C=N/NC(=O)c2ccccc2OCc2ccc(F)cc2)o1,-5.9%,i,11.8%,-4.4%,i,-4.9%

# Screening data deposited in PubChem by National Center for Advancing Translational Sciences (NCATS).
